From PubChem BioAssay
CYP2C19 activ: human CYP2C19 activators, primary screen, biochemical, luminescence; 96,000 tested, under 10 active; Cytochrome P450 2C19 (Homo sapiens), P33261; AID 1025, 2008; recombinant CYP2C19, luciferin-H EGE luminescence; hits give high values; 0 = fully inhibited enzyme, 1 = untreated enzyme; activation factor at 5 µM;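 active = activation factor of at least 2 at 5 µM in the primary screen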;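 also: 0 = wells with 2.5 mM tranylcypromine and 1 = vehicle-only wells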
CYP2C9 inh: blockers of cytochrome P450 2C9 activity – biochemical, luminescence, ADME assay, primary screen; P11712; CYP2C9 Supersomes, luciferin-H conversion; AID 777, 2007; 96,000 tested, 20% active; inhibition, % at 5 µM;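 active = blocking of liver enzyme CYP2C9 beyond about 50% at 5 µM, limit read from the data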
Target sequence (P11712 whole entry, looked up): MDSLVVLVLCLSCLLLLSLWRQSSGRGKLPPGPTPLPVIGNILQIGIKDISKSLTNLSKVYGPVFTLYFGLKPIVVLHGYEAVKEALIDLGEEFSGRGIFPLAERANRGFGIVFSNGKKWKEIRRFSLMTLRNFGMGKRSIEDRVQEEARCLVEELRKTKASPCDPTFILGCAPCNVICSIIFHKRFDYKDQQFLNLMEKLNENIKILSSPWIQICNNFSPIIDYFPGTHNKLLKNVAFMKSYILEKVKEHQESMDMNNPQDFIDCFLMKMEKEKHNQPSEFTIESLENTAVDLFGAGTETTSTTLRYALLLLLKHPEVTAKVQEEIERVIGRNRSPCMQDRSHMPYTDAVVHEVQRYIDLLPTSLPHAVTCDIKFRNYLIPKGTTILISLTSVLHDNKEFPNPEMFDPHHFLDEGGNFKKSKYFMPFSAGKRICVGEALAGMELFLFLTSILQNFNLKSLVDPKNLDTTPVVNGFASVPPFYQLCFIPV
sEH inh: soluble epoxide hydrolase inhibitors, primary screen, biochemical, human sEH; 91,000 tested, 0.34% active; Bifunctional epoxide hydrolase 2 (Homo sapiens), P34913; recombinant human sEH enzymatic activity assay; inhibition, % at 2 µM; in the data active = inhibition above about 80%
CYP2C19 inhib: blockers of cytochrome P450 2C19 activity – biochemical, luminescence, ADME assay, primary screen | P33261 | CYP2C19 Supersomes, luciferin-H EGE luminescence, 30 min | inhibition, % at 5 µM | 96,000 tested, 21% active | AID 778, 2007;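 active = CYP2C19 inhibition above a set limit at 5 µM in the primary screen, cut at about 50% in these data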;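 also: plate controls were negative control wells for no effect and 2.5 mM tranylcypromine positive control for full effect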
sEH activator: soluble epoxide hydrolase activators, primary screen, biochemical, human sEH. activation, % at 2 µM. purified human sEH enzymatic activity, activator screen. 91,000 tested, 0.04% active. Bifunctional epoxide hydrolase 2 (Homo sapiens), P34913; in the data active = activation above about 37%
CYP2C9 act: human CYP2C9 activators, primary screen, biochemical, luminescence; Cytochrome P450 2C9 (Homo sapiens), P11712; recombinant CYP2C9, luciferin-H conversion; hits give high values; factor 1 = untreated enzyme, 0 = blocked; activation factor at 5 µM; 96,000 tested, 1.4% active;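 active = activation factor of 2 or more for CYP2C9 at a 5 µM dose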;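 also: 0 = sulfaphenazole-blocked wells and 1 = vehicle-only wells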
The depositor's hits bear a star. The list is not random: actives were taken first. Their share in the collection is about 27%.

What do the screens show for `N=c1n(CC(=O)O)c2ccccc2n1Cc1ccccc1Cl`?
CYP2C19 activ: 1.1; CYP2C9 inh: -24.2; sEH inh: -4.4; CYP2C19 inhib: -13.8; sEH activator: 2.6; CYP2C9 act: 1.2

What do the screens show for `CC1=C(C(=O)OC(C)C)C(c2ccco2)NC(=O)N1` (stereo unspecified)?
CYP2C19 activ: 1.1; CYP2C9 inh: -17.1; sEH inh: 1.0; CYP2C19 inhib: -11.0; sEH activator: -1.3; CYP2C9 act: 1.2

What do the screens show for `Nc1nc2ccc([N+](=O)[O-])c(N)c2s1`?
CYP2C19 activ: 1.1; CYP2C9 inh: -1.1; sEH inh: -19.4; CYP2C19 inhib: -7.2; sEH activator: 19.5; CYP2C9 act: 1

What do the screens show for `NC(=O)C(c1ncc(C(F)(F)F)cc1Cl)c1c(Cl)cccc1Cl` (stereo unspecified)?
CYP2C19 activ: 0.6; CYP2C9 inh: -4.1; sEH inh: -15.4; CYP2C19 inhib: 44.6; sEH activator: 17.5; CYP2C9 act: 1

What do the screens show for `Cc1ccc2cc(CN(CC3CCCO3)C(=O)C(C)C)c(=O)[nH]c2c1` (stereo unspecified)?
sEH inh: 7.4; sEH activator: -2.2

Results for OC1(c2cccc(C(F)(F)F)c2)CCN(c2ncnc3c2[nH]c2ccc(F)cc23)CC1 ?
CYP2C19 activ: 0.3; CYP2C9 inh: 85.2*; sEH inh: -8.7; CYP2C19 inhib: 71.0*; sEH activator: 10.3; CYP2C9 act: 0.1

How did O=[N+]([O-])c1ccc(-c2cnc(SCc3ccccc3Cl)[nH]2)cc1 do in these assays?
CYP2C19 activ: 0.9; CYP2C9 inh: 52.1*; sEH inh: 33.5; CYP2C19 inhib: 8.3; sEH activator: -30.6; CYP2C9 act: 0.5

What do the screens show for `COc1ccc(-c2oc3ncn4nc(COc5ccccc5)nc4c3c2-c2ccc(OC)cc2)cc1`?
CYP2C19 activ: 1.1; CYP2C9 inh: 27.8; sEH inh: -2.8; CYP2C19 inhib: -5.1; sEH activator: 6.8; CYP2C9 act: 0.7

How did COC(=O)c1[nH]c2ccccc2c1NC(=O)CN1CCN(Cc2ccc3c(c2)OCO3)CC1 do in these assays?
CYP2C19 activ: 0.5; CYP2C9 inh: 41.0; sEH inh: -13.4; CYP2C19 inhib: 51.1*; sEH activator: 15.1; CYP2C9 act: 0.6

Results for Oc1cnn(-c2ccccc2)c1 ?
CYP2C19 activ: 1; CYP2C9 inh: -15.6; sEH inh: -4.1; CYP2C19 inhib: -0.4; sEH activator: 4.5; CYP2C9 act: 1.2

How did O=C(CCc1nc2ccccc2c(=O)[nH]1)OCc1nnc(-c2ccccc2)o1 do in these assays?
CYP2C19 activ: 1.1; CYP2C9 inh: -12.5; sEH inh: -4.5; CYP2C19 inhib: -12.4; sEH activator: 3.0; CYP2C9 act: 1.1

How did O=C(CSc1ncc(-c2ccccc2)[nH]1)Nc1ccccc1 do in these assays?
CYP2C19 activ: 0.2; CYP2C9 inh: 56.4*; sEH inh: 1.0; CYP2C19 inhib: 75.1*; sEH activator: -3.3; CYP2C9 act: 0.4

How did Cc1c(C(=O)Nc2ccc(N3CCOCC3)cc2)oc2ccccc12 do in these assays?
CYP2C19 activ: 1; CYP2C9 inh: -15.1; sEH inh: -0.6; CYP2C19 inhib: -3.5; sEH activator: 2.7; CYP2C9 act: 1.2

Results for O=C(CN1CCN(c2ccccn2)CC1)Nc1cc(C(F)(F)F)ccc1Cl ?
CYP2C19 activ: 0.7; CYP2C9 inh: 73.8*; sEH inh: 6.7; CYP2C19 inhib: 25.5; sEH activator: -6.7; CYP2C9 act: 0.3

Results for C=CCNc1nc(-c2ccccc2)nc(-n2ccnc2)n1 ?
CYP2C19 activ: 0.7; CYP2C9 inh: 46.2; sEH inh: 4.1; CYP2C19 inhib: 34.7; sEH activator: -2.6; CYP2C9 act: 0.5

Results for O=c1ccn(-c2cccc(C(F)(F)F)c2)nc1-c1ccn(-c2ccccc2)n1 ?
CYP2C19 activ: 0.6; CYP2C9 inh: 80.2*; sEH inh: -7.7; CYP2C19 inhib: 36.0; sEH activator: 9.6; CYP2C9 act: 0.2

What do the screens show for `O=C(CCc1ccccc1)n1nc(-c2ccco2)nc1SCc1ccccc1`?
CYP2C19 activ: 0.8; CYP2C9 inh: 9.9; CYP2C19 inhib: 22.8; CYP2C9 act: 0.9

What do the screens show for `Cc1csc(SCC(=O)Nc2cccc3nsnc23)n1`?
CYP2C19 activ: 0.4; CYP2C9 inh: 76.6*; sEH inh: 4.2; CYP2C19 inhib: 55.3*; sEH activator: -2.9; CYP2C9 act: 0.2

How did CC(=O)C1=C(C)OC(N)=C(C#N)C1c1ccncc1 (stereo unspecified) do in these assays?
CYP2C19 activ: 1; CYP2C9 inh: 17.2; sEH inh: -2.1; CYP2C19 inhib: 2.5; sEH activator: 4.2; CYP2C9 act: 0.8

What do the screens show for `CCC12CCCN3CCC4(C(=C(C(=O)OC)C1)Nc1ccccc14)C32` (stereo unspecified)?
CYP2C19 activ: 0.4; CYP2C9 inh: 58.2*; sEH inh: -31.2; CYP2C19 inhib: 63.4*; sEH activator: 30.1; CYP2C9 act: 0.4

Results for O=C(COC(=O)CC12CC3CC(CC(C3)C1)C2)Nc1ncc(Cl)cc1Cl ?
CYP2C19 activ: 0.1; CYP2C9 inh: 65.7*; sEH inh: -3.0; CYP2C19 inhib: 89.0*; sEH activator: 3.0; CYP2C9 act: 0.3

How did O=C(COC(=O)c1cccs1)c1ccccc1 do in these assays?
CYP2C19 activ: 0.1; CYP2C9 inh: 77.8*; sEH inh: -6.4; CYP2C19 inhib: 88.8*; sEH activator: 6.9; CYP2C9 act: 0.2

How did CC(C)c1[nH]nc2c1C(c1ccc(OC(=O)c3ccco3)cc1)C(C#N)=C(N)O2 (stereo unspecified) do in these assays?
CYP2C19 activ: 0.3; CYP2C9 inh: 72.8*; sEH inh: 5.1; CYP2C19 inhib: 73.7*; sEH activator: -3.7; CYP2C9 act: 0.3

How did CCN(Cc1ccccc1)Cc1cc(OC)cc(OC)c1 do in these assays?
CYP2C19 activ: 0.1; CYP2C9 inh: 34.7; sEH inh: -5.2; CYP2C19 inhib: 94.9*; sEH activator: 6.9; CYP2C9 act: 0.7

What do the screens show for `COc1cc(NC(=O)C2CCC(CNc3c(N4CCC(C)CC4)c(=O)c3=O)CC2)cc(OC)c1` (stereo unspecified)?
CYP2C19 activ: 0.7; CYP2C9 inh: 51.2*; sEH inh: -13.1; CYP2C19 inhib: 33.4; sEH activator: 11.3; CYP2C9 act: 0.5

Results for O=C(NCc1ccc2c(c1)OCO2)c1nn2cccnc2c1Cl ?
CYP2C19 activ: 0.6; CYP2C9 inh: 11.5; sEH inh: -17.0; CYP2C19 inhib: 41.1; sEH activator: 16.9; CYP2C9 act: 0.9

How did CC(C)C(=O)Nc1cccc(C(=O)Nc2nnc(C(C)(C)C)s2)c1 do in these assays?
CYP2C19 activ: 1.1; CYP2C9 inh: 18.9; sEH inh: -2.7; CYP2C19 inhib: -5.2; sEH activator: 2.2; CYP2C9 act: 0.8

What do the screens show for `O=C(c1ccccc1F)N1CCN(S(=O)(=O)c2ccc3c(c2)OCCO3)CC1`?
CYP2C19 activ: 0.1; CYP2C9 inh: 48.9; CYP2C19 inhib: 93.1*; CYP2C9 act: 0.5
